Assay: basal MM1S mitochondrial membrane potential changes, profiling panel, cell-based, JC-1 fluorescence, 24 h, 100 nL compound (AID 1170); further: test concentration not given here
Conditions: higher = more signal

**Q.** Which z-score does the source give for COC(=O)[C@@]1(Cc2ccc(F)cc2)[C@H]2c3cc(C(=O)N4CCCC4)n(Cc4ccccc4)c3C[C@H]2CN1C(=O)c1ccccc1 here?
**A.** -0.759

**Q.** Which z-score does the source give for CCC[C@@H]1C[C@@]1(CCC)[C@@H](NC(=O)c1ccco1)c1ccc(Cl)cc1 here?
**A.** -2.07

**Q.** For C[C@@]1([C@@H](NC(=O)c2cccs2)c2ccc(-c3ccccc3)cc2)C[C@H]1C1CCCCC1, which z-score is on record?
**A.** -1.09

**Q.** With O=C1O[C@H](c2ccccc2)[C@H](c2ccccc2)N2[C@H]1[C@@H](C(=O)N1CCN(c3ncccn3)CC1)[C@]1(C(=O)Nc3ccc(C#CCCO)cc31)[C@H]2c1ccccc1OCCO as the compound, how does the z-score read?
**A.** -0.0117

**Q.** Which z-score does the source give for C=C(COC)C(=O)CC[C@H](OC(=O)c1ccccc1-c1ccccc1C(=O)O)c1ccc(CO)o1 here?
**A.** 0.433

**Q.** With COCC(=C=CC[C@@H](O)c1ccccc1OCCO)C[C@@H](O)c1ccccn1 as the compound, how does the z-score read?
**A.** -0.952

**Q.** Which z-score does the source give for COC(=O)C(CC#Cc1ccc2c(c1)[C@]1(C(=O)N2)[C@H](c2ccc(OCCO)cc2)N2[C@H](c3ccccc3)[C@H](c3ccccc3)OC(=O)[C@H]2[C@@H]1C(=O)O)C(=O)OC here?
**A.** 0.132

**Q.** For COCCCNC(=O)[C@]1(Cc2ccccc2CN=[N+]=[N-])N=C(c2ccc(OCCCO)cc2)O[C@@H]1c1ccccc1CN=[N+]=[N-], which z-score is on record?
**A.** -1.73

**Q.** With C=C(C(=O)CC[C@H](OC(=O)c1cccnc1)c1ccc(OCCO)cc1)C(C)C as the compound, how does the z-score read?
**A.** -1.45

**Q.** For CC(C)CNC(=O)[C@@]1(C)c2ccccc2C(=O)N(Cc2ccccc2)[C@H]1c1ccc(CO)cc1, which z-score is on record?
**A.** -0.216

**Q.** Which z-score does the source give for CC(C)(C)OC(=O)CC[C@]1(C(=O)O)COC(c2ccc(OCCCO)cc2)=N1 here?
**A.** 0.148

**Q.** For COc1ccc([Si](C)(C)[C@@H]2[C@@H](CC(=O)N(CCO)Cc3ccccc3)O[C@]3(C(=O)N(Cc4ccc(N5CCOC5=O)cc4)c4ccccc43)[C@H]2C)cc1, which z-score is on record?
**A.** -1.29

**Q.** With CCCCC=C[C@@H](NC(=O)CCc1ccccc1)c1ccccc1 as the compound, how does the z-score read?
**A.** -1.74

**Q.** For C=C(/C(=C/C[C@@H](OC(=O)c1ccncc1)c1ccccc1OCCO)c1cnc2ccccc2c1)C(C)C, which z-score is on record?
**A.** 1.08

**Q.** With C=C(CCCC)/C(=C/C[C@@H](OC(=O)c1ccncc1)c1ccccc1OCCO)c1cc(C(=O)OC)ccc1OC as the compound, how does the z-score read?
**A.** -1.14

**Q.** Which z-score does the source give for CC(C)N1C(=O)c2ccccc2[C@](C)(C(=O)O)[C@@H]1c1ccc(CO)cc1 here?
**A.** -0.188

**Q.** Which z-score does the source give for COC(=O)[C@@]1(Cc2ccc(OC)cc2)[C@H]2c3cc(C(=O)N(C)C)n(Cc4cc(C)n(C)n4)c3C[C@H]2CN1C(=O)c1ccccc1 here?
**A.** -0.228
